The source of these data is PubChem BioAssay (NCI).

The panel holds about 83,000 compounds, 20% with a hit somewhere; the sample as a whole holds those more often.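 Cells were grown in 96-well plates and exposed to the test compound at a single concentration for 48 hours; results are reported as percent growth, with values below 10 considered active.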 A number with no mark means an inactive call. Active and inactive are the calls of the source.

What all share (experiment): NCI-60 one-dose screen, 48 h (100 = growth as untreated, 0 = no growth, -100 = all killed)
The test system of one assay is HT29 colon. The settings on record: 10 µM unless noted.
The subject of the next assay is SNB-75 CNS. The settings on record: 10 µM unless noted.
The next assay concerns SNB-19 CNS. The note with it: 10 µM unless noted.
A further assay concerns U251 CNS. The settings on record: 10 µM unless noted.
For another assay, the system named is PC-3 prostate. The note with it: 10 µM unless noted.
Another assay deals with SK-MEL-5 melanoma. The settings on record: 10 µM unless noted.
The subject of another assay is UACC-62 melanoma. The settings on record: 10 µM.
The next assay concerns LOX IMVI melanoma. The note with it: 10 µM unless noted.
In the next assay the test system is SK-MEL-28 melanoma. The settings on record: 10 µM.
For another assay, the system named is SK-MEL-2 melanoma. The note with it: 10 µM unless noted.
The next assay has as its system EKVX NSCLC. The note with it: 10 µM unless noted.
The subject of the next assay is SN12C renal. The note with it: 10 µM unless noted.
Another assay deals with UO-31 renal. The note with it: 10 µM unless noted.
The next assay relates to ACHN renal. The settings on record: 10 µM unless noted.
The test system of the next assay is A498 renal. The settings on record: 10 µM unless noted.
The test system of a further assay is HL-60(TB) leukemia. The note with it: 10 µM unless noted.
Another assay concerns CCRF-CEM leukemia. The note with it: 10 µM unless noted.
In the next assay the test system is MOLT-4 leukemia. The settings on record: 10 µM unless noted.
The test system of another assay is RPMI-8226 leukemia. The settings on record: 10 µM unless noted.
Another assay has as its system OVCAR-8 ovarian. The note with it: 10 µM.

Take `CCCCCCCCCCCC1CCCC(C)N1` (centres undefined): the growth was 14.9% with HT29 colon; 82% with SNB-75 CNS; 93.2% in the assay on SNB-19 CNS; 59.6% with U251 CNS; 44.4% with PC-3 prostate; 97% with SK-MEL-5 melanoma. Besides, the growth is 88.2% with UACC-62 melanoma; 52.3% with LOX IMVI melanoma; 96.7% in the assay on SK-MEL-28 melanoma; -7.27% (active) with SK-MEL-2 melanoma; 91.2% with EKVX NSCLC; 75.3% in the assay on SN12C renal. Besides, the growth with UO-31 renal was 29%; in the assay on ACHN renal, 77.8%; in the assay on A498 renal, 95.8%; in the assay with HL-60(TB) leukemia, -45.8% (active); in the assay on CCRF-CEM leukemia, 16.5%; with MOLT-4 leukemia, 14.1%. Besides, the growth in the assay on RPMI-8226 leukemia was -34.7% (active); with OVCAR-8 ovarian it was 67.3%.

For the molecule `CCOC(=O)C(NC(=O)C(Cc1ccc(N(CCCl)CCCl)cc1)NC(C)=O)C(C)C` (centres undefined), the growth in the assay on HT29 colon was 67.1%; in the assay with SNB-75 CNS, 85.9%; in the assay on SNB-19 CNS, 90.6%; with U251 CNS, 73.7%; in the assay on PC-3 prostate, 67.4%; in the assay with SK-MEL-5 melanoma, 97.7%. The growth was 83.1% in the assay with UACC-62 melanoma; 66.1% in the assay with LOX IMVI melanoma; 101% in the assay with SK-MEL-28 melanoma; 92.7% in the assay with SK-MEL-2 melanoma; 97.6% in the assay with EKVX NSCLC; 76.2% in the assay with SN12C renal. Also, the growth was 82.5% in the assay with UO-31 renal; 42.7% in the assay on ACHN renal; 107% in the assay with A498 renal; 44.9% in the assay on HL-60(TB) leukemia; 71.7% in the assay on CCRF-CEM leukemia; 56.6% in the assay on MOLT-4 leukemia. In addition, the growth in the assay on RPMI-8226 leukemia was 85.1%; with OVCAR-8 ovarian, 83.1%.

With `COc1ccc(OC)c(/C=C/[N+](=O)[O-])c1`, the growth is -29.5% (active) with HT29 colon; 33.7% in the assay with SNB-75 CNS; 41.8% in the assay on SNB-19 CNS; -27.2% (active) with U251 CNS; -29.4% (active) with PC-3 prostate; -16.2% (active) with SK-MEL-5 melanoma. Moreover, the growth was -22.3% (active) with UACC-62 melanoma; -48.5% (active) in the assay with LOX IMVI melanoma; -20% (active) in the assay with SK-MEL-28 melanoma; 1.51% (active) in the assay on SK-MEL-2 melanoma; 67.7% in the assay on EKVX NSCLC; 15.9% in the assay with SN12C renal. Moreover, the growth with UO-31 renal was -81.9% (active); in the assay with ACHN renal, -67.9% (active); with A498 renal it was 18.5%; with HL-60(TB) leukemia, 1.04% (active); in the assay with CCRF-CEM leukemia, 8.78% (active); in the assay with MOLT-4 leukemia, -4.18% (active). In addition, the growth is -28.9% (active) in the assay with RPMI-8226 leukemia and 11.8% in the assay on OVCAR-8 ovarian.

As to `COC1=C(C)C(=O)C2=C(C1=O)C(CO)N1C(C#N)C3CC4C(C1C2N1CCOC41)N3C` (centres undefined), the growth in the assay with HT29 colon was -47.7% (active); with SNB-19 CNS, 8.12% (active); in the assay on U251 CNS, -9.96% (active); in the assay on PC-3 prostate it was -40.2% (active); in the assay with SK-MEL-5 melanoma, -90.1% (active); with UACC-62 melanoma, -81.2% (active). Besides, the growth is -21.2% (active) in the assay with LOX IMVI melanoma; -58.4% (active) in the assay on SK-MEL-2 melanoma; 0.181% (active) in the assay with EKVX NSCLC; 19.8% in the assay on SN12C renal; -9.01% (active) in the assay with ACHN renal; -67.7% (active) in the assay on A498 renal. For the same molecule, the growth with HL-60(TB) leukemia was -33.9% (active); with CCRF-CEM leukemia, -37.8% (active); in the assay on MOLT-4 leukemia, -2.61% (active); in the assay with RPMI-8226 leukemia, -41.3% (active).

For `C[C@H]1CCC/C=C/[C@@H]2C[C@H](O)C[C@H]2[C@H](O)/C=C/C(=O)O1`, the growth was -53.5% (active) in the assay with HT29 colon; -19.7% (active) in the assay on SNB-75 CNS; 38.3% in the assay with SNB-19 CNS; 20.6% in the assay with U251 CNS; -14.6% (active) in the assay with PC-3 prostate; -96.7% (active) in the assay on SK-MEL-5 melanoma. Also, the growth in the assay with UACC-62 melanoma is 20.9%; in the assay on LOX IMVI melanoma, -69.4% (active); in the assay with SK-MEL-2 melanoma, -21.5% (active); with EKVX NSCLC it was 11.1%; with SN12C renal, 19.8%; with UO-31 renal, -22.9% (active). The growth was 1.27% (active) with ACHN renal; -37.1% (active) with A498 renal; -22.5% (active) in the assay on HL-60(TB) leukemia; 7.53% (active) in the assay on CCRF-CEM leukemia; -7.93% (active) in the assay with MOLT-4 leukemia; -17.9% (active) with RPMI-8226 leukemia.

On to `c1ccc2c(c1)[nH]c1c2cc[n+]2cc3c(cc12)CCCC3`, for which, in the assay with HL-60(TB) leukemia, the growth was 13.5%.

Regarding `CN1CCN(c2ccc([N+](=O)[O-])c3no[n+]([O-])c23)CC1`, the growth was -51.8% (active) in the assay with HT29 colon; -78.2% (active) in the assay with SNB-75 CNS; -30.5% (active) in the assay with SNB-19 CNS; -95.6% (active) in the assay on U251 CNS; -65.9% (active) with PC-3 prostate; -46.6% (active) in the assay on SK-MEL-5 melanoma. In addition, the growth in the assay on UACC-62 melanoma is -58.8% (active); in the assay with LOX IMVI melanoma, -46.2% (active); in the assay with SK-MEL-28 melanoma it was 17.3%; in the assay with SK-MEL-2 melanoma, -80.5% (active); in the assay on EKVX NSCLC, -34.4% (active); in the assay on SN12C renal, -63.9% (active). Further, the growth in the assay with UO-31 renal was -48.4% (active); in the assay with ACHN renal it was -84% (active); in the assay with A498 renal, -34.8% (active); in the assay on HL-60(TB) leukemia it was -42.4% (active); with CCRF-CEM leukemia, -30.6% (active); with MOLT-4 leukemia, -46% (active). The growth in the assay with RPMI-8226 leukemia is -36.6% (active); in the assay with OVCAR-8 ovarian it was -92.7% (active).

`CC1=C2C(=O)[C@H]3[C@@H](CC=C4C[C@@H](O)CC[C@@]43C)[C@@H]2CC[C@]12O[C@@H]1C[C@H](C)CN[C@H]1[C@H]2C`: the growth is 82.6% with HT29 colon; 68.6% in the assay with SNB-75 CNS; 106% in the assay with SNB-19 CNS; 107% with U251 CNS; 96.8% with SK-MEL-5 melanoma; 112% in the assay with UACC-62 melanoma. Moreover, the growth is 96.4% in the assay on LOX IMVI melanoma; 118% in the assay with SK-MEL-28 melanoma; 2.09% (active) in the assay with SK-MEL-2 melanoma; 94.3% with EKVX NSCLC; 102% in the assay with SN12C renal; 72.6% in the assay with UO-31 renal. Besides, the growth is 108% in the assay with ACHN renal; 103% in the assay with A498 renal; 115% with HL-60(TB) leukemia; 89.5% in the assay with CCRF-CEM leukemia; 96.9% in the assay on MOLT-4 leukemia; 92% in the assay with RPMI-8226 leukemia. Besides, the growth in the assay with OVCAR-8 ovarian is 89.3%.
